Results reported in the supplement of paper PMC11732987, “Enantioselective OTUD7B fragment discovery through chemoproteomics screening and high-throughput optimisation” (Communications Chemistry, 2025).

How the values were obtained:
Test in all cases: log2 ratio of Biotin-Ahx-Ub-VS probe labelling (fragment/DMSO); higher = less target engagement (more negative = stronger competition), active = hit call of the paper (q ≤ 0.05, log2 ratio ≤ -1)
Conditions in all cases: compound concentration: 200 uM; treatment time: 3 h
[1] = molecular target: USP34 (UniProt Q70CQ2)
Sequence of USP34 (Q70CQ2 whole entry, the tested form may be a part): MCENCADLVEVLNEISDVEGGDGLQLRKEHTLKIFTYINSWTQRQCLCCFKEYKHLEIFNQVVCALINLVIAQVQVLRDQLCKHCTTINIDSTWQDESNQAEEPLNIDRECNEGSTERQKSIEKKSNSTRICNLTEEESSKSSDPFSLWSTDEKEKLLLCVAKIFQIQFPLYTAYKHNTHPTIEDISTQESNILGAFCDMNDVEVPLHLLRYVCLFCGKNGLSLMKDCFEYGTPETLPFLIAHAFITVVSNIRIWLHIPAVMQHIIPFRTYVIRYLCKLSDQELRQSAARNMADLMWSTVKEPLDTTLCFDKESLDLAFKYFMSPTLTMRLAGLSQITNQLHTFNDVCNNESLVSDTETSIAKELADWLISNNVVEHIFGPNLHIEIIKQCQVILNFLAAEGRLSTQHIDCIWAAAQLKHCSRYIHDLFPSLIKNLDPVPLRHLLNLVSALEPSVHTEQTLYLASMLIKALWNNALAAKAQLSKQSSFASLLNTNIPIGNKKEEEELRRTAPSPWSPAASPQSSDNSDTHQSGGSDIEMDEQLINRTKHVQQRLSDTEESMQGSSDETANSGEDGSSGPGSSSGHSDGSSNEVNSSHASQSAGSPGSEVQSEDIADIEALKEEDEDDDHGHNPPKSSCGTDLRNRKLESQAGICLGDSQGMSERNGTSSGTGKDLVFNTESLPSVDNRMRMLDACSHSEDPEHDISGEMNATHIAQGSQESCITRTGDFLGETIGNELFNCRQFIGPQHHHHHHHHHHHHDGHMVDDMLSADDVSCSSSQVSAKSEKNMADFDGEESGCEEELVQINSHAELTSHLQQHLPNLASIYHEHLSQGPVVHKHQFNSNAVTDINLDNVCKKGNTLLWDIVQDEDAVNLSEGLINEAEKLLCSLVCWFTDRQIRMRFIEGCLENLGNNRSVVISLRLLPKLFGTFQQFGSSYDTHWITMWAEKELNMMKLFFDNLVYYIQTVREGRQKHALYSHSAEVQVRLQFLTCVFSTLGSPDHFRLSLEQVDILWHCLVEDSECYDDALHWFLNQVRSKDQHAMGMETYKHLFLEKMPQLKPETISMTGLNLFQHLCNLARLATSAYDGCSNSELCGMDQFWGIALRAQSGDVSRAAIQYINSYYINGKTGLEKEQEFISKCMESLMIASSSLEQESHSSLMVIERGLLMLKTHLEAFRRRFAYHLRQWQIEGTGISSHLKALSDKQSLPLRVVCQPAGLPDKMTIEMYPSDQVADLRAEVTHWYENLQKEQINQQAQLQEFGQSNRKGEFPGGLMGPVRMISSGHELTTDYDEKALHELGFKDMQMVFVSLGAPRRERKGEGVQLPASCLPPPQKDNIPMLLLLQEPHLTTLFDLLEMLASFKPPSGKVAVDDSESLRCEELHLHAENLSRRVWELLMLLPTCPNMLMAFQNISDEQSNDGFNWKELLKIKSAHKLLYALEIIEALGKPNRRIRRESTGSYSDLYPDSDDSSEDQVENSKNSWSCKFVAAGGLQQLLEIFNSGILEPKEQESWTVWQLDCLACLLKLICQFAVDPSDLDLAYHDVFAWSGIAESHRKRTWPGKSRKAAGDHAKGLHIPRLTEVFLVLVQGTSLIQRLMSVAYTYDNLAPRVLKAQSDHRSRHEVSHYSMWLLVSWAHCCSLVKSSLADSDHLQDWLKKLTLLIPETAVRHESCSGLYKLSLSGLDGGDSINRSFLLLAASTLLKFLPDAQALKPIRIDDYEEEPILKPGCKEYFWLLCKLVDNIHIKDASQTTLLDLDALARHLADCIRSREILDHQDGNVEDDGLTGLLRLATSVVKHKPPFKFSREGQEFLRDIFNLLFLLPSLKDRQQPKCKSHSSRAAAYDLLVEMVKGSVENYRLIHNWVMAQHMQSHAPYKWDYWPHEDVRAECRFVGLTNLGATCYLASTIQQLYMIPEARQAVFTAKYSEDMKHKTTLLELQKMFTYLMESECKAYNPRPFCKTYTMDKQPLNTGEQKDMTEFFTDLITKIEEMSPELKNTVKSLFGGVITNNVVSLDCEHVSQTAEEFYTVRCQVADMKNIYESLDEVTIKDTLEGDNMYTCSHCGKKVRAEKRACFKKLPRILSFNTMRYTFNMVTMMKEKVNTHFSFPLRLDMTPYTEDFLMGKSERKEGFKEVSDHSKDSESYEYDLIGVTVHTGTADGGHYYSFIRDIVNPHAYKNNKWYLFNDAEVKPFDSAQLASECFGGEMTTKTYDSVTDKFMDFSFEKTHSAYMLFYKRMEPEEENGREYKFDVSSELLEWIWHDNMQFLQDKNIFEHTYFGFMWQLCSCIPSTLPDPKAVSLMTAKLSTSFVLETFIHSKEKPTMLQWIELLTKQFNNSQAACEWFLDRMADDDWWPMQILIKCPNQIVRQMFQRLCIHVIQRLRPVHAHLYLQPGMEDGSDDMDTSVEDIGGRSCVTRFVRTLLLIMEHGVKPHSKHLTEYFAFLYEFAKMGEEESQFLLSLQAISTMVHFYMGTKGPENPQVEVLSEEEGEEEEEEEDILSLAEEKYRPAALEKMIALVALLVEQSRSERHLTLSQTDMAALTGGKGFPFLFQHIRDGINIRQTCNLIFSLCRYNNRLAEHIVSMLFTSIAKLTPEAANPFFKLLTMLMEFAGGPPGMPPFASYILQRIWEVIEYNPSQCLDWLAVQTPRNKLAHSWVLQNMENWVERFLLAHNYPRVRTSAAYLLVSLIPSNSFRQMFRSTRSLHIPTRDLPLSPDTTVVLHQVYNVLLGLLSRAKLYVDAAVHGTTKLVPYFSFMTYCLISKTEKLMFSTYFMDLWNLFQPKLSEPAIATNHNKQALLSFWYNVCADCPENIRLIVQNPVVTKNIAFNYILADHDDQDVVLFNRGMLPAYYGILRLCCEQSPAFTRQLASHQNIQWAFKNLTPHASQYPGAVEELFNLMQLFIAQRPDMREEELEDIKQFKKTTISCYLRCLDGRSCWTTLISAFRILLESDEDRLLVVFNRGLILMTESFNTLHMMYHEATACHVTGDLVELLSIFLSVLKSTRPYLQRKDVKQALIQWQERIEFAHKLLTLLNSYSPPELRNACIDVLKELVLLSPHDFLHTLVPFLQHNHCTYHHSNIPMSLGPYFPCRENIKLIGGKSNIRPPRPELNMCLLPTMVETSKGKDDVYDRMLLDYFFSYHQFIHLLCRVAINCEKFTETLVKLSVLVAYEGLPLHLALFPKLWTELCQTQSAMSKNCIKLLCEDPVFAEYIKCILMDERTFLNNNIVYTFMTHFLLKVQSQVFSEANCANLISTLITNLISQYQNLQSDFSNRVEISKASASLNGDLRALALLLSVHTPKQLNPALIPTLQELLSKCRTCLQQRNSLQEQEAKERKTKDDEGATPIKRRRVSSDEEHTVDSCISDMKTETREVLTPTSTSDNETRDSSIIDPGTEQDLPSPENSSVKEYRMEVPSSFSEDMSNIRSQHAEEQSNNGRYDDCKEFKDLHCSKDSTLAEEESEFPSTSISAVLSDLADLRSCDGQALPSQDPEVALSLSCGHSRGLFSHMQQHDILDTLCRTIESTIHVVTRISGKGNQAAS
Procedure, shortened: (§1)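 Global-median-normalised Spectronaut label-free quantities were compared by unpaired t-test, and values are average log2 ratios of fragment over vehicle. Only proteins with ≥2 unique peptides were used. HEK293T lysate (495 µg per sample) was treated in triplicate with fragment at 200 µM or vehicle for 3 h and then with Biotin-Ahx-Ub-VS at 0.5 µM final for 1 h. Labelled DUBs were then NeutrAvidin-enriched, digested with LysC and trypsin, and run by diaPASEF LC-MS/MS.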

[2] = molecular target: T1, USP36 (UniProt Q9P275)
T1 sequence (whole entry): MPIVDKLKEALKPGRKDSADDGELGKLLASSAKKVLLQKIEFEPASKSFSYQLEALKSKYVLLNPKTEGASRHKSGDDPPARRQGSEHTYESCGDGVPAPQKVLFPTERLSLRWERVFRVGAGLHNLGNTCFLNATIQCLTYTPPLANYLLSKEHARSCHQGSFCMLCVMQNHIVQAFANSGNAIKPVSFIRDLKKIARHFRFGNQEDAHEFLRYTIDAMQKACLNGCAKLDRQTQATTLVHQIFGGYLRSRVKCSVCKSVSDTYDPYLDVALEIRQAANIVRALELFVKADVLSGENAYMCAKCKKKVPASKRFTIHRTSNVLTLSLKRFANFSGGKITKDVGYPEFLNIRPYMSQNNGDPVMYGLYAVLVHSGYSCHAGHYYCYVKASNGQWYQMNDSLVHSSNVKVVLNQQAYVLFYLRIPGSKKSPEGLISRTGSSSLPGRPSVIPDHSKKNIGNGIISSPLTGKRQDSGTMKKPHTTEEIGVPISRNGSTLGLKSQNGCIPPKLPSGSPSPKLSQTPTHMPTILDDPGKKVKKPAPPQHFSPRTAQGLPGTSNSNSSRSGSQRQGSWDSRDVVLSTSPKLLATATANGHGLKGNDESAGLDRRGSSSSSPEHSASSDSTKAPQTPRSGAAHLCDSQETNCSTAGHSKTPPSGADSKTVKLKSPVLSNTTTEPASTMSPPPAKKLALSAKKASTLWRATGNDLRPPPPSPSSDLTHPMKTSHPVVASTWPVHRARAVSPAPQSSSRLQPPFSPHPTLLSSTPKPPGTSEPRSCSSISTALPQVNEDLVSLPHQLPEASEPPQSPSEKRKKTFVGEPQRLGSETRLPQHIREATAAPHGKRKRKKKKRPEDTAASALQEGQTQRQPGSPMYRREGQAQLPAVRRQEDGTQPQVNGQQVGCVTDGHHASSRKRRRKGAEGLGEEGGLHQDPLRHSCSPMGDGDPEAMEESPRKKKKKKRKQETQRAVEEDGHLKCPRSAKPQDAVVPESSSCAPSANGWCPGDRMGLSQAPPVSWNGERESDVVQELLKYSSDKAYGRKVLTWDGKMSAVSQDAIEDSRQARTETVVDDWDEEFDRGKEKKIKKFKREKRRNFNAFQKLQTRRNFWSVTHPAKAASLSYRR
Procedure, shortened: as §1

[3] = molecular target: T2, USP38 (UniProt Q8NB14)
T2 sequence (whole entry): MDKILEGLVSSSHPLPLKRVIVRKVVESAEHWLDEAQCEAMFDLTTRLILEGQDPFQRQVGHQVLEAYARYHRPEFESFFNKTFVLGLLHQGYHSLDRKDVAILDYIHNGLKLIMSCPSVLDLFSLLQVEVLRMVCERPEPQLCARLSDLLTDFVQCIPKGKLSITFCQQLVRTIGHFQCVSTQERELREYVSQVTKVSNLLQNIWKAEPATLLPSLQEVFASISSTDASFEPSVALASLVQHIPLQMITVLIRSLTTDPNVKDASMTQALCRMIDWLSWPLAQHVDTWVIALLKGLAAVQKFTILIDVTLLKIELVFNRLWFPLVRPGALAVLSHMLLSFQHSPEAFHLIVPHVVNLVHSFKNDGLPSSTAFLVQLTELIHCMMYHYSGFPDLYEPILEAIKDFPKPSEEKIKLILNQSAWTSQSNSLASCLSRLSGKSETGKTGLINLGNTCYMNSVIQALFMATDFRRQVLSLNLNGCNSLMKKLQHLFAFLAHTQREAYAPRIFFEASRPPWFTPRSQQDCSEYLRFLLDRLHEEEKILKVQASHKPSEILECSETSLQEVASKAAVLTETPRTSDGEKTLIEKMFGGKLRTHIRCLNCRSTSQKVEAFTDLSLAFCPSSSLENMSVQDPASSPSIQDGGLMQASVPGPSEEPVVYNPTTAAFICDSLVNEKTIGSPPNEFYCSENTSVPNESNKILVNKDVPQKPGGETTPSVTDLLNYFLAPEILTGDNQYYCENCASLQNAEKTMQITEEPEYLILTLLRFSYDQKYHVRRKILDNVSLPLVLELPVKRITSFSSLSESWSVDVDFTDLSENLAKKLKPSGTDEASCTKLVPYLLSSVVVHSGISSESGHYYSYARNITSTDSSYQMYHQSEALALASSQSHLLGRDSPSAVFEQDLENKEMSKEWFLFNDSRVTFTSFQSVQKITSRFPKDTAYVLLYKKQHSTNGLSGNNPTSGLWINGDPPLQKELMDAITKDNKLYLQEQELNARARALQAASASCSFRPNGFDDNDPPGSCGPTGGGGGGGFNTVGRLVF
Procedure, shortened: as §1

[4] = molecular target: T3, USP39 (UniProt Q53GS9)
T3 sequence (whole entry): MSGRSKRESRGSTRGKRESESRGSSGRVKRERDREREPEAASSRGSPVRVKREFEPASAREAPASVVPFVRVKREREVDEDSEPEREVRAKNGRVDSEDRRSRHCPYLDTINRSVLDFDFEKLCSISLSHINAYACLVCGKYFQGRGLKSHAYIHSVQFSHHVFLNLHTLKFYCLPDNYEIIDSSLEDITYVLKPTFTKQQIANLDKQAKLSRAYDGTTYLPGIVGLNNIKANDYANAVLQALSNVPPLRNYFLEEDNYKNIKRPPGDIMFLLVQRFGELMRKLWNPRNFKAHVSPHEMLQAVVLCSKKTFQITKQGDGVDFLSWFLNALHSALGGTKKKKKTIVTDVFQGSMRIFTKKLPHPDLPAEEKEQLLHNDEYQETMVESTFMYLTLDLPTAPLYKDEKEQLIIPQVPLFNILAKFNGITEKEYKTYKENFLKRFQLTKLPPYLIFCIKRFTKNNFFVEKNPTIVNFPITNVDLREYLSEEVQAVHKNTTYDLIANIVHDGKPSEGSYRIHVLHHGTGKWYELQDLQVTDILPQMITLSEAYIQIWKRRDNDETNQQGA
Procedure, shortened: as §1

[5] = molecular target: T4, USP4 (UniProt Q13107)
T4 sequence (whole entry): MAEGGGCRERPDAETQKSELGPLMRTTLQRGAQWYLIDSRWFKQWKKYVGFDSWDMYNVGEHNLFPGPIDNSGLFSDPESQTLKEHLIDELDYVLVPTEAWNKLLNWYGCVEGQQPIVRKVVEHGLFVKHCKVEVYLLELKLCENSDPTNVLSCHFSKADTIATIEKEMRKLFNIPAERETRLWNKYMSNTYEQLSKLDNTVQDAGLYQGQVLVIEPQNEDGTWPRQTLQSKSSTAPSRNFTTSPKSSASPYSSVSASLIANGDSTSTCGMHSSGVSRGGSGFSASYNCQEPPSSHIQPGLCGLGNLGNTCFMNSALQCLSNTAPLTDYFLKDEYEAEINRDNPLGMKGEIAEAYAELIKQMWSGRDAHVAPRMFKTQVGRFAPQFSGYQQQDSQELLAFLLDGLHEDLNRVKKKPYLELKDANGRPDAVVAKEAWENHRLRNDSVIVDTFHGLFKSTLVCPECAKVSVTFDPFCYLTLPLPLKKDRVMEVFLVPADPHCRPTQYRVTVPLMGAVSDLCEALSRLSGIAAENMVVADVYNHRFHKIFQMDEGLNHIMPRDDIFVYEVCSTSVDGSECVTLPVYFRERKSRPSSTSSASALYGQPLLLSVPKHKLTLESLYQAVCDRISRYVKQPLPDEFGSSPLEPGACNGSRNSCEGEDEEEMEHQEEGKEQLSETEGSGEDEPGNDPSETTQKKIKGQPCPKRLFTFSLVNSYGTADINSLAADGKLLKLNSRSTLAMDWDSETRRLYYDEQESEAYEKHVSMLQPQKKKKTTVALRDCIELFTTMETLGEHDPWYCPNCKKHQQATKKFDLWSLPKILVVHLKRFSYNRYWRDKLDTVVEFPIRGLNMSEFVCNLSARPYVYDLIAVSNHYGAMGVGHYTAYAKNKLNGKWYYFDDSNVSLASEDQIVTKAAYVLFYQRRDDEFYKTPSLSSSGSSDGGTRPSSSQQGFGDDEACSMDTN
Procedure, shortened: as §1

Measured: log2 ratio of Biotin-Ahx-Ub-VS probe labelling

CCN(C(=O)CCl)C1CCCCC1
inactive: [1] -0.106 | [2] -0.191 | [3] 0.143 | [4] 0.059 | [5] 0.182
